Measurements taken from PubChem BioAssay AID1159580 (chemical genetic matrix, 2015).
Where “and” joins values, the source holds several entries; their conditions need not be identical. Equal values may be shown once. Out of some 5,500 compounds screened, about 2,000 (36%) were called active. About 18% were inconclusive and are not listed. No stated cut-off is given here; in the data, active means normalized growth mostly below about 0.91 (no sharp cut-off); inconclusive means no clear call, values can overlap the other calls; inactive means mostly above about 0.92. The list shows a part of the results.

Experiment: chemical genetic growth profiling, strain panel (AID 1159580);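 further: tested at 20 µM; growth read once vehicle control cultures reached saturation at 30 °C; 1 = growth at the plate median or of vehicle wells; lower values mean less growth of the strain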
Settings: S. cerevisiae deletion strains, growth OD

Measured: normalized growth

CCCCCCCCCCCCC[N+](C)(C)Cc1ccccc1
active: locus YAL013W, strain DEP1, active compounds read low 0.0555 | locus YAL021C, strain ccr4, active compounds read low 0.0637 | locus YAL026C, strain drs2, active compounds read low 0.0609 | locus YAL030W, strain snc1, active compounds read low 0.0556 | locus YBL061C, strain skt5, active compounds read low 0.0585 | locus YBR009C, strain hhf1, active compounds read low 0.0639 | locus YBR021W, strain FUR4, active compounds read low 0.0876 | locus YBR023C, strain chs3, active compounds read low 0.0617 | locus YBR171W, strain sec66, active compounds read low 0.0746 | locus YBR229C, strain ROT2, active compounds read low 0.0463 | locus YBR231C, strain swc5, active compounds read low 0.0605 | locus YBR279W, strain paf1, active compounds read low 0.0571 | locus YCL011C, strain gbp2, active compounds read low 0.0555 | locus YCL016C, strain dcc1, active compounds read low 0.0666 | locus YCL029C, strain bik1, active compounds read low 0.0604 | locus YCL069W, strain vba3, active compounds read low 0.0638 | locus YCR088W, strain abp1, active compounds read low 0.059 | locus YDL005C, strain med2, active compounds read low 0.073 | locus YDL035C, strain GPR1, active compounds read low 0.0501 | locus YDL040C, strain nat1, active compounds read low 0.0568 | locus YDL074C, strain BRE1, active compounds read low 0.078 | locus YDL101C, strain DUN1, active compounds read low 0.0549 | locus YDL134C, strain PPH21, active compounds read low 0.0476 | locus YDL185W, strain tfp1, active compounds read low 0.0592 | locus YDL192W, strain arf1, active compounds read low 0.0605 | locus YDR001C, strain nth1, active compounds read low 0.0567 | locus YDR069C, strain doa4, active compounds read low 0.0672 | locus YDR101C, strain arx1, active compounds read low 0.0615 | locus YDR137W, strain rgp1, active compounds read low 0.12 | locus YDR159W, strain sac3, active compounds read low 0.0884 | locus YDR162C, strain NBP2, active compounds read low 0.0468 | locus YDR195W, strain ref2 0.118 | locus YDR297W, strain sur2, active compounds read low 0.0581 | locus YDR318W, strain mcm21, active compounds read low 0.063 | locus YDR334W, strain swr1, active compounds read low 0.0601 | locus YDR335W, strain msn5, active compounds read low 0.0563 | locus YDR388W, active compounds read low 0.0567 | locus YDR392W, strain spt3, active compounds read low 0.0701 | locus YDR502C, strain sam2, active compounds read low 0.0651 | locus YEL003W, strain gim4, active compounds read low 0.0517 | locus YEL037C, strain rad23, active compounds read low 0.0542 | locus YEL061C, strain CIN8 (second series), active compounds read low 0.0587 | locus YEL061C, strain CIN8, active compounds read low 0.0483 | locus YER015W, strain faa2, active compounds read low 0.0622 | locus YER016W, strain bim1, active compounds read low 0.063 | locus YER110C, active compounds read low 0.0733 | locus YER111C, strain swi4, active compounds read low 0.0674 | locus YER155C, strain BEM2 (second series), active compounds read low 0.0862 | locus YER155C, strain BEM2, active compounds read low 0.0618 | locus YER167W, strain BCK2, active compounds read low 0.0502 | locus YFR010W, strain ubp6, active compounds read low 0.0662 | locus YGL078C, strain dbp3, active compounds read low 0.0681 | locus YGL086W, strain mad1, active compounds read low 0.0582 | locus YGL167C, strain pmr1, active compounds read low 0.0698 | locus YGL173C, strain kem1, active compounds read low 0.0657 | locus YGL227W, strain vid30, active compounds read low 0.0603 | locus YGL240W, strain doc1, active compounds read low 0.0764 | locus YGL248W, strain PDE1, active compounds read low 0.0462 | locus YGL253W, strain hxk2, active compounds read low 0.0524 | locus YGR078C, strain PAC10, active compounds read low 0.0524 | locus YGR135W, strain pre9, active compounds read low 0.0647 | locus YGR229C, strain SMI1, active compounds read low 0.0592 | locus YGR252W, strain gcn5, active compounds read low 0.206 | locus YHR013C, strain ard1, active compounds read low 0.102 | locus YHR027C, strain rpn1, active compounds read low 0.0626 | locus YHR030C, strain SLT2, active compounds read low 0.0492 and 0.104 | locus YHR079C, strain IRE1 (second series), active compounds read low 0.0567 | locus YHR079C, strain IRE1, active compounds read low 0.111 | locus YHR094C, strain hxt1, active compounds read low 0.058 | locus YHR129C, strain ARP1, active compounds read low 0.0544 | locus YHR142W, strain chs7, active compounds read low 0.0737 | locus YHR200W, strain rpn10, active compounds read low 0.0601 | locus YIL066C, strain RNR3, active compounds read low 0.0508 | locus YIL073C, strain SPO22, active compounds read low 0.129 | locus YIL125W, strain kgd1, active compounds read low 0.0665 | locus YIR030C, strain dcg1, active compounds read low 0.0594 | locus YJL092W, strain hpr5, active compounds read low 0.0601 | locus YJL095W, strain BCK1 (second series), active compounds read low 0.0575 | locus YJL095W, strain BCK1, active compounds read low 0.0546 and 0.0934 | locus YJL115W, strain asf1, active compounds read low 0.0698 | locus YJL129C, strain trk1, active compounds read low 0.0815 | locus YJL134W, strain LCB3, active compounds read low 0.0471 | locus YJL154C, strain vps35, active compounds read low 0.0584 | locus YJL164C, strain tpk1, active compounds read low 0.0596 | locus YJL166W, strain qcr8, active compounds read low 0.0642 | locus YJL168C, strain set2, active compounds read low 0.0571 | locus YJL187C, strain SWE1 (second series), active compounds read low 0.0466 | locus YJR043C, strain POL32, active compounds read low 0.0593 | locus YJR066W, strain TOR1, active compounds read low -0.000757
